Measured values published in article PMC5540273 (PLoS ONE, 2017).

Columns and labels:
Conditions in all cases: concentration: 1 μM, replicates: in singlicate; n = 1
ULK2 = test system: ULK2
ULK3 = test system: ULK3
VEGFR2 = test system: T1, VEGFR2
T1 construct: gene KDR

VPS34 = test system: T2, VPS34
T2 construct: gene PIK3C3

VRK2 = test system: VRK2
WEE1 = test system: WEE1
WEE2 = test system: WEE2
WNK1 = test system: WNK1
WNK2 = test system: WNK2
WNK3 = test system: WNK3
WNK4 = test system: WNK4
YANK1 = test system: T3, YANK1
T3 construct: gene STK32A

YANK2 = test system: T4, YANK2
T4 construct: gene STK32B

YANK3 = test system: T5, YANK3
T5 construct: gene STK32C

YES = test system: T6, YES
T6 construct: gene YES1

YSK1 = test system: T7, YSK1
T7 construct: gene STK25

YSK4 = test system: T8, YSK4
T8 construct: gene MAP3K19

ZAK = test system: ZAK
ZAP70 = test system: ZAP70
p38-alpha = test system: T9, p38-alpha
T9 construct: gene MAPK14
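Further: KINOMEscan kinase panel screen.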

Row | SMILES | %Inh (ULK2) [%] | %Inh (ULK3) [%] | %Inh (VEGFR2) [%] | %Inh (VPS34) [%] | %Inh (VRK2) [%] | %Inh (WEE1) [%] | %Inh (WEE2) [%] | %Inh (WNK1) [%] | %Inh (WNK2) [%] | %Inh (WNK3) [%] | %Inh (WNK4) [%] | %Inh (YANK1) [%] | %Inh (YANK2) [%] | %Inh (YANK3) [%] | %Inh (YES) [%] | %Inh (YSK1) [%] | %Inh (YSK4) [%] | %Inh (ZAK) [%] | %Inh (ZAP70) [%] | %Inh (p38-alpha) [%]
1 | Fc1ccc(Nc2nccc(-c3c(-c4ccc(Cl)cc4)nn4ncccc34)n2)cc1F [GW829058] | 100 | 33 | 25 | 5 | 34 | 10 | 2 | 42 | 0 | 41 | 28 | 0 | 4 | 30 | 0 | 0 | 47 | 18 | 13 | 26
2 | N#Cc1ccc(Oc2ccc(Nc3ncnc4cc[nH]c34)cc2Cl)cc1 | 34 | 30 | 12 | 0 | 3 | 28 | 8 | 0 | 7 | 0 | 19 | 19 | 22 | 0 | 0 | 0 | 20 | 18 | 0 | 19
3 | CS(=O)(=O)CCNCc1nc(-c2ccc3ncnc(Nc4ccc(OCc5cccc(F)c5)c(Cl)c4)c3c2)cs1.Cl [GW583340] | 0 | 0 | 1 | 0 | 0 | 9 | 0 | 4 | 9 | 18 | 0 | 0 | 0 | 0 | 3 | 0 | 17 | 91.6 | 0 | 18
4 | Fc1ccc(-c2ncn(CCCNCc3ccccc3)c2-c2ccncc2)cc1 | 19 | 14 | 0 | 0 | 13 | 0 | 4 | 0 | 0 | 0 | 0 | 17 | 0 | 7 | 17 | 0 | 9 | 10 | 11 | 77
5 | Cl.c1ccc(Cn2ncc3cc(Nc4ncnc5ccccc45)ccc32)cc1 [GW273749] | 0 | 5 | 20 | 0 | 0 | 10 | 3 | 3 | 3 | 0 | 0 | 6 | 0 | 0 | 16 | 17 | 30 | 0 | 0 | 10
6 | Cc1cccc(-c2nc(Nc3ccc4[nH]nnc4c3)c3ccccc3n2)n1 [GW867587] | 0 | 0 | 0 | 0 | 20 | 0 | 0 | 0 | 0 | 0 | 0 | 0 | 0 | 1 | 0 | 0 | 0 | 0 | 0 | 0
7 | OCCOCCn1ccc2ncnc(Nc3ccc(Oc4cccc(Cl)c4)c(Cl)c3)c21 | 0 | 0 | 0 | 0 | 46 | 0 | 0 | 0 | 0 | 0 | 0 | 0 | 0 | 0 | 0 | 0 | 0 | 0 | 0 | 0
8 | Cc1ccc(C)c(NC(=O)NCCNc2ccnc(Nc3ccc(F)cc3)n2)c1 [GSK1379878] | 0 | 0 | 0 | 0 | 0 | 8 | 0 | 0 | 9 | 15 | 23 | 0 | 0 | 0 | 0 | 0 | 0 | 34 | 0 | 6
9 | Clc1cc(Nc2ncnc3cc[nH]c23)ccc1OCc1ccccn1 | 14 | 21 | 6 | 13 | 9 | 0 | 0 | 0 | 1 | 20 | 25 | 12 | 3 | 51 | 0 | 0 | 34 | 18 | 0 | 18
10 | FC(F)(F)c1ccc(-c2cc(-c3c[nH]nc3-c3ccccn3)ccn2)cc1 [GW599550] | 0 | 0 | 4 | 0 | 0 | 12 | 0 | 0 | 7 | 31 | 42 | 98.8 | 10 | 0 | 6 | 20 | 28 | 24 | 0 | 28
11 | Nc1n[nH]c2nnc(-c3ccccc3)cc12 [SB-517389] | 0 | 10 | 0 | 0 | 0 | 21 | 15 | 10 | 17 | 5 | 0 | 13 | 0 | 21 | 16 | 0 | 75 | 24 | 0 | 0
12 | Cl.Cn1ccc(-c2cccc(Nc3ccnc4cc(-c5nccs5)ccc34)c2)n1 [GW525701] | 0 | 0 | 0 | 0 | 7 | 11 | 0 | 17 | 18 | 50 | 66 | 0 | 10 | 0 | 21 | 17 | 41 | 0 | 74 | 9
13 | Clc1ccc(-c2cc(-c3c[nH]nc3-c3ccccn3)ccn2)cc1 [GW681251] | 0 | 1 | 0 | 0 | 11 | 18 | 0 | 16 | 0 | 19 | 0 | 0 | 0 | 0 | 0 | 0 | 0 | 14 | 47 | 45
14 | Fc1cccc(COc2ccc(Nc3ncnc4nn5ccccc5c34)cc2Cl)c1 [GW689066] | 0 | 2 | 0 | 60 | 28 | 0 | 0 | 0 | 0 | 20 | 23 | 0 | 0 | 6 | 13 | 1 | 3 | 4 | 0 | 11
15 | Fc1cccc(COc2ccc(Nc3ncnc4sc(-c5ccc[nH]5)cc34)cc2Cl)c1 [GW707818] | 0 | 1 | 8 | 0 | 26 | 6 | 0 | 12 | 6 | 13 | 6 | 13 | 34 | 0 | 1 | 0 | 8 | 0 | 6 | 44
